Results filed as inconclusive are left out. Activity calls are given as the source filed them. Calls follow the shape of the dose curve; as a rule, active = well fitted cell-killing curve with a large enough effect; inconclusive = small, poorly fitted or top-dose-only effect, or effect the other way; inactive = flat fitted curve, though single readings scatter.
Tests used:
Assay in all cases: Primary qHTS to identify gynecologic anti-cancer compounds using libraries of approved drugs and bioactive compounds (AID 1345084); also: nearly all actives have a fitted effect of over 55% in size
C33A = settings: Gynecologic cancer cell panel viability, ATPlite luminescence, 48 h; series mostly up to 57.5 µM
How it was run: (§1)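 Cells, 1,000 per well, were allowed to settle for 16 h at 37 C before compound addition. Five concentrations were tested for 48 h, and viability was read by ATPlite luminescence after 15 min at room temperature.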

CAOV3 = settings: Gynecologic cancer cell panel viability, ATPlite luminescence, 48 h; series mostly up to 57.5 µM
How it was run: as §1

CASKI = settings: Gynecologic cancer cell panel viability, ATPlite luminescence, 48 h; series mostly up to 57.5 µM
How it was run: as §1

Es-2 = settings: Gynecologic cancer cell panel viability, ATPlite luminescence, 48 h; series mostly up to 57.5 µM
How it was run: as §1

HeLa = settings: Gynecologic cancer cell panel viability, ATPlite luminescence, 48 h; series mostly up to 57.5 µM
How it was run: as §1

Hek293T = settings: Gynecologic cancer cell panel viability, ATPlite luminescence, 48 h, control line for the selectivity index; series mostly up to 57.5 µM
How it was run: as §1

JEG-3 = settings: Gynecologic cancer cell panel viability, ATPlite luminescence, 48 h; series mostly up to 57.5 µM
How it was run: as §1

OV90 = settings: Gynecologic cancer cell panel viability, ATPlite luminescence, 48 h; series mostly up to 57.5 µM
How it was run: as §1

PA-1 = settings: Gynecologic cancer cell panel viability, ATPlite luminescence, 48 h; series mostly up to 57.5 µM
How it was run: as §1

Tov-21-G = settings: Gynecologic cancer cell panel viability, ATPlite luminescence, 48 h; series mostly up to 57.5 µM
How it was run: as §1

Tov112D = settings: Gynecologic cancer cell panel viability, ATPlite luminescence, 48 h; series mostly up to 57.5 µM
How it was run: as §1
% is scaled to controls: 0 for no effect and ±100 for the full control effect; potency is read from the fitted curve at half-maximal effect.

C=CC1(C)CC(OC(=O)/C(C)=C\COC(C)=O)C(C(=C)C(=O)O)C(O)C1C(=C)CO (configuration not stated)
inactive: Potency (C33A) | Potency (CAOV3) | Potency (CASKI) | Potency (Es-2) | Potency (HeLa) | Potency (Hek293T) | Potency (JEG-3) | Potency (OV90) | Potency (PA-1) | Potency (Tov-21-G) | Potency (Tov112D)

CCNC(=O)C1OC(n2cnc3c(N)nc(NCCc4ccc(CCC(=O)O)cc4)nc32)C(O)C1O (configuration not stated)
inactive: Potency (C33A) | Potency (CAOV3) | Potency (CASKI) | Potency (Es-2) | Potency (HeLa) | Potency (Hek293T) | Potency (JEG-3) | Potency (OV90) | Potency (PA-1) | Potency (Tov-21-G) | Potency (Tov112D)

C[C@@H]1O[C@@H](O[C@@H]2[C@@H](O)[C@H](O[C@H]3[C@H](O[C@H]4CC[C@@]5(C)C(CC[C@]6(C)C5CC=C5[C@@H]7CC(C)(C)CC[C@]7(C(=O)O[C@@H]7O[C@H](CO)[C@@H](O)[C@H](O)[C@H]7O[C@@H]7O[C@@H](C)[C@H](O[C@@H]8O[C@@H](C)[C@H](O)[C@@H](O)[C@H]8O)[C@@H](O)[C@H]7O)CC[C@]56C)[C@@]4(C)CO)O[C@H](C(=O)O)[C@@H](O)[C@@H]3O)O[C@H](CO)[C@H]2O)[C@H](O)[C@H](O)[C@H]1O (some centres not stated)
inactive: activity change, negative = cytotoxicity (C33A) 0.245% [at 6.55 µM] | activity change, negative = cytotoxicity (CAOV3) 5.38% [at 6.55 µM] | activity change, negative = cytotoxicity (CASKI) 3.98% [at 6.55 µM] | activity change, negative = cytotoxicity (Es-2) -0.113% [at 6.55 µM] | activity change, negative = cytotoxicity (HeLa) 1.1% [at 6.55 µM] | activity change, negative = cytotoxicity (Hek293T) 2.2% [at 6.55 µM] | activity change, negative = cytotoxicity (JEG-3) 8.58% [at 6.55 µM] | activity change, negative = cytotoxicity (OV90) 6.41% [at 6.55 µM] | activity change, negative = cytotoxicity (PA-1) 2.55% [at 6.55 µM] | activity change, negative = cytotoxicity (Tov-21-G) -1.58% [at 6.55 µM] | activity change, negative = cytotoxicity (Tov112D) 10.3% [at 6.55 µM]

CC/C=C/CC1=C(CCCCC(CCC(=O)O)OC(C)=O)CCC1=O (configuration not stated)
inactive: Potency (C33A) | Potency (CAOV3) | Potency (CASKI) | Potency (Es-2) | Potency (HeLa) | Potency (Hek293T) | Potency (JEG-3) | Potency (OV90) | Potency (PA-1) | Potency (Tov-21-G) | Potency (Tov112D)

CC(C)[C@@H](CS(=O)(=O)C(C)C)N1C(=O)[C@@](C)(CC(=O)O)C[C@H](c2cccc(Cl)c2)[C@H]1c1ccc(Cl)cc1
inactive: Potency (C33A) | Potency (CAOV3) | Potency (CASKI) | Potency (Es-2) | Potency (HeLa) | Potency (Hek293T) | Potency (JEG-3) | Potency (OV90) | Potency (Tov112D)
active: Potency (PA-1) 4.47 µM

CC1(C)CCC2(C(=O)OC3OC(CO)C(O)C(O)C3O)CCC3(C)C(=CCC4C5(C)CCC(O)C(C)(C(=O)O)C5CCC43C)C2C1O (configuration not stated)
inactive: Potency (C33A) | Potency (CAOV3) | Potency (CASKI) | Potency (Es-2) | Potency (HeLa) | Potency (Hek293T) | Potency (JEG-3) | Potency (OV90) | Potency (PA-1) | Potency (Tov-21-G) | Potency (Tov112D)

O=C(O)c1ccccc1NC(=O)N1CCC(c2ccccc2C(F)(F)F)CC1
inactive: Potency (C33A) | Potency (CAOV3) | Potency (CASKI) | Potency (Es-2) | Potency (HeLa) | Potency (Hek293T) | Potency (JEG-3) | Potency (OV90) | Potency (PA-1) | Potency (Tov-21-G) | Potency (Tov112D)

CC#CC(=O)N1CCC[C@H]1c1nc(-c2ccc(C(=O)Nc3ccccn3)cc2)c2c(N)nccn12
inactive: Potency (C33A) | Potency (CAOV3) | Potency (CASKI) | Potency (Es-2) | Potency (HeLa) | Potency (Hek293T) | Potency (JEG-3) | Potency (OV90) | Potency (PA-1) | Potency (Tov-21-G) | Potency (Tov112D)

C=CC1C(OC2OC(CO)C(O)C(O)C2O)OC=C(C(=O)OC)C1CC(=O)OCC1C(C)C(O)CC1C(CO)COC(=O)CC1C(C(=O)O)=COC(OC2OC(CO)C(O)C(O)C2O)/C1=C\C (configuration not stated)
inactive: activity change, negative = cytotoxicity (C33A) 0.0118% [at 11.6 µM] | activity change, negative = cytotoxicity (CAOV3) 12.7% [at 11.6 µM] | activity change, negative = cytotoxicity (CASKI) 1.02% [at 11.6 µM] | activity change, negative = cytotoxicity (Es-2) -2.47% [at 11.6 µM] | activity change, negative = cytotoxicity (HeLa) 2.07% [at 11.6 µM] | activity change, negative = cytotoxicity (Hek293T) 1.07% [at 11.6 µM] | activity change, negative = cytotoxicity (JEG-3) 0.819% [at 11.6 µM] | activity change, negative = cytotoxicity (OV90) 16.4% [at 11.6 µM] | activity change, negative = cytotoxicity (PA-1) -12.5% [at 11.6 µM] | activity change, negative = cytotoxicity (Tov-21-G) -4.06% [at 11.6 µM] | activity change, negative = cytotoxicity (Tov112D) -1.58% [at 11.6 µM]

C[C@@H]1O[C@@H](O[C@@H]2[C@@H](O)[C@@H](O[C@]3(CO)O[C@H](CO)[C@@H](O)[C@@H]3OC(=O)/C=C/c3ccc(O)cc3)O[C@H](CO)[C@H]2OC(=O)/C=C/c2ccc(O)cc2)[C@H](O)[C@H](O)[C@H]1O[C@@H]1O[C@@H](C)[C@H](O[C@@H]2OC[C@](O)(CO)[C@H]2O)[C@@H](O)[C@H]1O
inactive: activity change, negative = cytotoxicity (C33A) 8.98% [at 11.6 µM] | activity change, negative = cytotoxicity (CAOV3) 0.132% [at 11.6 µM] | activity change, negative = cytotoxicity (CASKI) 12.2% [at 11.6 µM] | activity change, negative = cytotoxicity (Es-2) -1.87% [at 11.6 µM] | activity change, negative = cytotoxicity (HeLa) 10.7% [at 11.6 µM] | activity change, negative = cytotoxicity (Hek293T) -1.85% [at 11.6 µM] | activity change, negative = cytotoxicity (JEG-3) 3.39% [at 11.6 µM] | activity change, negative = cytotoxicity (OV90) -2.82% [at 11.6 µM] | activity change, negative = cytotoxicity (PA-1) 32.6% [at 11.6 µM] | activity change, negative = cytotoxicity (Tov-21-G) 7.09% [at 11.6 µM] | activity change, negative = cytotoxicity (Tov112D) 12.6% [at 11.6 µM]

Cc1ccc(S(=O)(=O)Nc2ccccc2N2CCCCC2)s1
inactive: Potency (C33A) | Potency (CAOV3) | Potency (CASKI) | Potency (Es-2) | Potency (HeLa) | Potency (Hek293T) | Potency (JEG-3) | Potency (OV90) | Potency (PA-1) | Potency (Tov-21-G) | Potency (Tov112D)

Cc1cc(C(=O)Nc2cccc(C(=O)Nc3cccc(C(F)(F)F)c3)c2)on1
inactive: Potency (C33A) | Potency (CAOV3) | Potency (CASKI) | Potency (Es-2) | Potency (HeLa) | Potency (Hek293T) | Potency (JEG-3) | Potency (OV90) | Potency (PA-1) | Potency (Tov112D)

CC1CC(O)/C=C/C(O)C(O)CC(=O)Cc2c(Cl)c(O)cc(O)c2C(=O)O1 (configuration not stated)
inactive: Potency (C33A) | Potency (CAOV3) | Potency (CASKI) | Potency (Es-2) | Potency (HeLa) | Potency (Hek293T) | Potency (JEG-3) | Potency (OV90) | Potency (PA-1) | Potency (Tov-21-G) | Potency (Tov112D)

CC(NC(=O)CCc1nc2ccccc2c(=O)[nH]1)c1ccccc1 (configuration not stated)
inactive: Potency (C33A) | Potency (CAOV3) | Potency (CASKI) | Potency (Es-2) | Potency (HeLa) | Potency (Hek293T) | Potency (JEG-3) | Potency (OV90) | Potency (PA-1) | Potency (Tov-21-G) | Potency (Tov112D)

— PubChem BioAssay (NCATS)
